# Rv3671c inh: inhibitors of M. tuberculosis serine protease Rv3671c | P9WHR9 | inhibition, % at 5.96 µM | 0.048% of 320,000 active | AID 2606; in the data active means inhibition above about 38%;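 further: extracellular domain of Rv3671c used as enzyme; 0% = enzyme with DMSO and 100% = no enzyme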
# Mtb hypoxia rep: reduces hypoxia-regulated biosensor signal in M. tuberculosis; fluorescence inhibition, % (concentration not given with the values); AID 1159583; M. tuberculosis hypoxia-regulated fluorescent reporter, fluorescence; 0.1% of 300,000 active; in the data active means fluorescence inhibition mostly above about 23%, no sharp cut-off; inactive means mostly below about 17%
# FadD28 FP inh: blocks FadD28 binding to the bisubstrate probe | fluorescence polarization | inhibition, % at 12.5 µM | 0.22% of 360,000 active | AID 588549; in the data active means inhibition above about 8.5%, passing the limit was not always enough; inconclusive means no clear call, values can overlap the other calls
# RecA splice inh: blocks M. tuberculosis RecA intein splicing | P9WHJ3 | cell-free RecA intein splicing, fluorescence | inhibition, % (test concentration not listed) | 0.75% of 290,000 active | AID 2221; in the data active means inhibition above about 30%; inconclusive means no clear call, values can overlap the other calls;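 further: 0% = vehicle wells and 100% = reference inhibitor control wells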
# Mtb UGM inh: blocks M. tuberculosis UGM enzyme; inhibition, % at 10 µM; 0.06% of 320,000 active; purified UGM, fluorescence polarization probe displacement; in the data active means inhibition above about 10%, passing the limit was not always enough; inconclusive means no clear call, values can overlap the other calls
# Target sequence (P9WIQ1 whole entry, looked up): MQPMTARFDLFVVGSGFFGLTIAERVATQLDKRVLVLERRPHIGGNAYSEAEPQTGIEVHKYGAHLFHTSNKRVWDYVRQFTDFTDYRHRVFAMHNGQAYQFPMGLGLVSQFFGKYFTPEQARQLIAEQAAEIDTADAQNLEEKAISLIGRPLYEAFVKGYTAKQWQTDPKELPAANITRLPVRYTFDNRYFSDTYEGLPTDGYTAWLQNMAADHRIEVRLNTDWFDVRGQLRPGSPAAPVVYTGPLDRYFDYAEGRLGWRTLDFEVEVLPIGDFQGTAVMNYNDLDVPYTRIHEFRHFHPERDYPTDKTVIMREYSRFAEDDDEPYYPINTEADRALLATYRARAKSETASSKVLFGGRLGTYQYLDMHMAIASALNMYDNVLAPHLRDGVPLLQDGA
# Mtb bLac sens: beta-lactam sensitization of Mtb H37Rv; M. tuberculosis H37Rv growth with meropenem, percent inhibition; inhibition, % at 25 µM; 0.27% of 330,000 active;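 further: growth measured after seven days incubation then overnight dye step; 0% = bacteria only wells and 100% = bacteria with antibiotic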
# GFP chromophore: counter-screen GFP chromophore formation inhibition; shares compounds with RecA splice inh; cell-free GFP chromophore formation, fluorescence; EC50, µM; 83% of 2,100 active
# Numbers without * were called inactive; ? = inconclusive; . = no result given. In the library only some 0.92% were active in any assay of this set; here they are far more common. Unless noted, how the calls were made is not given here.
SMILES,Rv3671c inh,Mtb hypoxia rep,FadD28 FP inh,RecA splice inh,Mtb UGM inh,Mtb bLac sens,GFP chromophore
CC1CN(C(C)CO)C(=O)c2cccc(NC(=O)NC3CCCCC3)c2OC1CN(C)C(=O)Nc1ccc(C(F)(F)F)cc1 (stereo not drawn),.,-2,.,.,.,.,.
COc1ccc(/C=N/NC(=O)c2nn(-c3ccc(Cl)cc3)c(=O)c3c(N)scc23)cc1,-21,.,0,40*,-1,4,17*
O=[N+]([O-])c1nn(-c2ccc(Cl)cc2)n(O)c1=NCc1cccnc1,-8,.,-1,1,1,99,.
COc1cccc(CN2CCN(Cc3ccc(C#CC(C)(C)O)s3)CC2CCO)c1 (stereo not drawn),1,-2,-4,77*,-4,-6,>38
N#CC(C#N)=NNc1ccc(-n2ccc(C(F)(F)F)n2)cc1,-13,.,-3,79*,2,25,6.4*
CC1=C(C(=O)OC(C)C)C2(O)C(=O)c3ccccc3C2(O)N1 (stereo not drawn),-74,.,-2,32*,0,-6,27*
CCCCn1c(SCC(=O)NCc2ccco2)nc2ccccc2c1=O,4,16,-4,-2,1,3,.
O=C(O)CCc1ccc(-c2cccs2)n1NC(=O)c1ccco1,2,.,2,-3,0,-1,.
COC(=O)C(C(=O)OC)C(CC(=O)c1ccc(C)cc1)c1cc(OC)c(OC)c(OC)c1 (stereo not drawn),-10,5,-3,1,0,-1,.
CC(=O)N[C@@H](Cc1c[nH]c2ccccc12)C(=O)OCC(=O)Nc1ccc(S(=O)(=O)N(C)C)cc1,4,9,-1,3,1,-3,.
c1ccc(C2=NNC(=NC3CC3)SC2)cc1,-4,9,-2,1,1,-3,.
CCc1ccc(NC(=O)c2nc(S(=O)(=O)Cc3ccccc3)ncc2Cl)cc1,-17,.,-4,39*,-2,-5,2.2*
CCCC(C)n1[nH]c(=O)c2c1NC(=O)CSC2c1ccc(OC)cc1 (stereo not drawn),-4,-4,-1,-1,-3,-2,.
CC1Sc2ccc(S(=O)(=O)CCC(=O)N(C)Cc3ccco3)cc2NC1=O (stereo not drawn),-10,1,-1,6,1,-24,.
CCOC(=O)c1c(NC(=S)Nc2ccccc2)sc(C)c1C,7,-8,-1,-1,5,-11,.
O=[N+]([O-])c1cnc2ccccc2c1,-1,0,-2,0,0,-9,.
CC(C)N(Cc1ccccc1)C(=O)CN1C(=O)c2ccccc2C1=O,1,-11,-3,0,-4,-2,.
ClCc1nnc(-c2cc3c(s2)CCCC3)o1,.,16,-4,39*,.,.,28*
Cc1ccccc1-c1nc(S(=O)(=O)c2ccc(Br)cc2)c(NCc2cccnc2)o1,1,-2,-5,.,-2,94,.
COc1cc2c(cc1OC)C1(Nc3c-2c(Cc2ccccc2)nn3-c2ccccc2)C(=O)Nc2ccccc21 (stereo not drawn),-14,-6,-3,35*,-2,100,>38
CC1CN(C(=O)Nc2ccc3c(c2)OCO3)CC(C)O1 (stereo not drawn),-2,1,-1,-3,0,-8,.
COc1ccc(C(CC(=O)N2CCCCC2)C(C)C)cc1 (stereo not drawn),0,15,-3,0,2,-6,.
O=S(=O)(/C(=C/c1ccc(C(F)(F)F)cc1)c1nc2ccccc2[nH]1)c1ccccc1,-76,4,-1,64*,1,68,10*
Cc1ccc(N(C(=O)CCl)C(C(=O)NC2CCCCC2)c2cccnc2)cc1C (stereo not drawn),-10,22,.,72*,0,43,2.6*
Cc1[nH][nH]c(=O)c1C(c1ccc(Br)cc1)c1c(C)[nH][nH]c1=O,-6,2,0,98*,2,0,0.81*
SMILES,Rv3671c inh,Mtb hypoxia rep,FadD28 FP inh,RecA splice inh,Mtb UGM inh,Mtb bLac sens,GFP chromophore
CCn1c(O)c(N=Nc2ccc(S(=O)(=O)N3CCOCC3)cc2)c(=O)n(CC)c1=S,1,-7,-1,24,1,4,.
COc1ccc(NC(=O)CSc2nc(O)cc(=O)n2-c2ccccc2)cc1,.,2,-1,9,0,-5,.
Cc1[nH]nc2c1C(c1ccc(OC(=O)c3ccco3)cc1)C(C#N)=C(N)O2 (stereo not drawn),-1,26,1,74*,2,100,33*
Cc1cccc(N(Cc2ccccc2)C(=O)CCl)c1,.,36*,0,58*,.,.,9.9*
COc1ccc(CN2CCNC(=O)C2CC(=O)NC2CCC2)c(OC)c1 (stereo not drawn),.,0,0,-1,0,-6,.
Cc1onc(-c2ccccc2)c1C(=O)n1nnc2ccccc21,2,2,-4,31*,-1,1,35*
CCOC(=O)C1C(C)N=C2SCC(=O)N2C1c1cccc(Br)c1 (stereo not drawn),-19,-6,-1,5,-2,-10,.
Cc1nn(-c2ccccc2)c2c1C(c1cccs1)C(C#N)=C(N)O2 (stereo not drawn),-2,.,-2,92*,2,0,9.8*
Cc1cc(=O)n(-c2ccccc2Cl)[nH]1,-159,2,1,87*,-2,1,18*
CCOc1cccc(N2C(=O)/C(=C/c3ccco3)C(=O)NC2=S)c1,-5,3,3,2,3,-6,.
COc1ccc(CCNC(=O)COC(=O)c2ccccc2NCCO)cc1OC,0,8,0,-4,1,-4,.
N#C/C(=C\c1c(F)cccc1Cl)c1nn(-c2ccccc2)c(-n2cccc2)c1C#N,-17,.,-1,46*,3,11,>38
CCC(C(=O)OCC(=O)Nc1c(C)n(C)n(-c2ccccc2)c1=O)c1ccccc1 (stereo not drawn),11,-14,-3,0,-2,0,.
O=[N+]([O-])/C(C(Cl)=C(Cl)Cl)=C(/Sc1ccccc1)N1CCCCC1,-3,1,-2,34*,0,3,>38
O=C(COc1ccccc1Cl)OCC(=O)N1CCN(S(=O)(=O)c2ccccc2)CC1,2,-6,-2,1,0,2,.
COc1ccc(C2NC(c3ccc(OC)cc3OC)C(C)C(=O)C2C)c(OC)c1 (stereo not drawn),-2,10,-5,51*,0,-1,>38
CCOC(=O)c1ccc(NC2=CC(=O)C(=O)c3ccccc32)cc1,-26,3,-2,42*,3,100,2.7*
O=C(NN=Cc1ccc(Cl)c([N+](=O)[O-])c1)C1CC1,.,0,.,.,.,.,.
CCCC(C(=O)NC(C)(C)CC)N(CC1CCCO1)C(=O)CNS(=O)(=O)c1ccc(F)cc1 (stereo not drawn),4,13,0,3,-1,-4,.

# Source: PubChem (several laboratories)
